32 molecules from PubChem BioAssay (NCATS) can be followed below.

“And” between values parts separate entries of the source, which are not always exact repeats. Identical values can stand only once. Results filed as inconclusive are left out. A number with no mark means an inactive call. The source made the active and inactive calls. Unless noted, the call rests on the fitted dose curve; in most records, active means well fitted curve in the direction sought with a large enough effect; inconclusive means small, poorly fitted or top-dose-only effect, or another doubt; inactive means no such curve, though single readings can be large; an effect the other way counts as inactive or inconclusive.

A short description of experiment [1]: Identifying Small Molecule Inhibitors of Pancreatic Cancer Stem Cells (SN12C, Adherent) (AID 1259358).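 Further: cell survival measured after 48 h of compound exposure.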 Further: potency means the concentration at half of the fitted maximal effect. The method, boiled down:
(§1)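 Cytotoxicity read by CellTiter-Glo luminescence after 48 h compound exposure at 37C; percent activity scaled between DMSO-treated cells and cell-free wells. Spheroid formats used cells pre-formed 14 days in stem cell media on hydrogel.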

Experiment [2] can be described thus: Identifying Small Molecule Inhibitors of Pancreatic Cancer Stem Cells (SN12C, Spheroid) (AID 1259360). Further: potency means the concentration at half of the fitted maximal effect. The settings on record: Potency: SN12C spheroid viability. In outline:
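Endpoint: ATP-based luminescence, 48 h drug exposure. Bortezomib at 9.2 uM final as full-kill control; DMSO vehicle as negative control; activity normalized between vehicle and cell-free wells.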

Experiment [3] can be described thus: Identifying Small Molecule Inhibitors of Pancreatic Cancer Stem Cells (A278, Adherent) (AID 1259361). Further: nearly all actives have a fitted effect of over 35% in size. The method, boiled down:
as §1

Experiment [4] in a line: Identifying Small Molecule Inhibitors of Pancreatic Cancer Stem Cells (Panc1, Adherent) (AID 1259362). Further: potency means the concentration at half of the fitted maximal effect. The settings on record: Potency: viability. In outline: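 Adherent (2D) versus sphere (3D) formats; spheres generated 14 d in SCM beforehand. Compound transferred by pin tool after 4 h, 48 h incubation, CellTiter-Glo endpoint.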
Experiment [5] can be described thus: P-glycoprotein substrates identified in KB-8-5-11 adenocarcinoma cell line, qHTS therapeutic library screen (AID 1346987). Further: nearly all actives have a fitted effect of over 65% in size. Further: potency means the concentration at half of the fitted maximal effect. On activity change, negative = cytotoxicity: series mostly up to about 44 µM; on the % scale 0 is the no-effect control and ±100 the full control effect. The method, boiled down:
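In this qHTS, P-gp-rich KB-8-5-11 cells received library compounds across a concentration range. Viability was quantified by luminescence after 72 h at 37 degree C.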

Experiment [6] can be described thus: P-glycoprotein substrates identified in KB-3-1 adenocarcinoma cell line, qHTS therapeutic library screen (AID 1346986). Further: nearly all actives have a fitted effect of over 60% in size.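 Further: potency means the concentration at half of the fitted maximal effect; potency is for cytotoxicity meaning loss of cell viability.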 On activity change, negative = cytotoxicity: on the % scale 0 is the no-effect control and ±100 the full control effect. In outline:
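Dose-response cytotoxicity, KB-3-1 vs P-gp-high KB-8-5-11, no colchicine in assay medium. Read: CellTiter-Glo at 72 h.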

A short description of experiment [7]: Natriuretic polypeptide receptor (hNpr1) antagonism - Pilot counterscreen GloSensor control cell line (AID 1347045; calls by dose curve; further: series mostly up to about 38 µM; on the % scale 0 is the no-effect control and ±100 the full control effect). In outline:
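HEK293 cGMP-sensor cells; 2% GloSensor reagent 2 h RT; LOPAC compounds in 1:5 titrations 30-50 min; 50 uM SNP 20 min; luminescence pre-read and post-read.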

Experiment [8] deals with Atrial natriuretic peptide receptor 1 (Homo sapiens) (UniProt P16066). Put plainly: Natriuretic polypeptide receptor (hNpr1) antagonism - Pilot screen (AID 1347049; calls by dose curve;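 further: HEK293 cells with hNpr1 and GloSensor cGMP luciferase stimulated by 0.1 nM hNppA; agonist-evoked cGMP luminescence read 20 min after hNppA addition; series mostly up to about 58 µM; on the % scale 0 is the no-effect control and ±100 the full control effect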). In outline:
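Receptor antagonism read as cGMP-dependent luminescence in hNpr1/pGS-40F HEK293 cells: pre-read after 30 min compound exposure, post-read 20 min after hNppA agonist at 0.1 nM final, all at room temperature, protected from light; A-71915 titration as control.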

Sequence of Atrial natriuretic peptide receptor 1 (Homo sapiens) (P16066 whole entry, looked up): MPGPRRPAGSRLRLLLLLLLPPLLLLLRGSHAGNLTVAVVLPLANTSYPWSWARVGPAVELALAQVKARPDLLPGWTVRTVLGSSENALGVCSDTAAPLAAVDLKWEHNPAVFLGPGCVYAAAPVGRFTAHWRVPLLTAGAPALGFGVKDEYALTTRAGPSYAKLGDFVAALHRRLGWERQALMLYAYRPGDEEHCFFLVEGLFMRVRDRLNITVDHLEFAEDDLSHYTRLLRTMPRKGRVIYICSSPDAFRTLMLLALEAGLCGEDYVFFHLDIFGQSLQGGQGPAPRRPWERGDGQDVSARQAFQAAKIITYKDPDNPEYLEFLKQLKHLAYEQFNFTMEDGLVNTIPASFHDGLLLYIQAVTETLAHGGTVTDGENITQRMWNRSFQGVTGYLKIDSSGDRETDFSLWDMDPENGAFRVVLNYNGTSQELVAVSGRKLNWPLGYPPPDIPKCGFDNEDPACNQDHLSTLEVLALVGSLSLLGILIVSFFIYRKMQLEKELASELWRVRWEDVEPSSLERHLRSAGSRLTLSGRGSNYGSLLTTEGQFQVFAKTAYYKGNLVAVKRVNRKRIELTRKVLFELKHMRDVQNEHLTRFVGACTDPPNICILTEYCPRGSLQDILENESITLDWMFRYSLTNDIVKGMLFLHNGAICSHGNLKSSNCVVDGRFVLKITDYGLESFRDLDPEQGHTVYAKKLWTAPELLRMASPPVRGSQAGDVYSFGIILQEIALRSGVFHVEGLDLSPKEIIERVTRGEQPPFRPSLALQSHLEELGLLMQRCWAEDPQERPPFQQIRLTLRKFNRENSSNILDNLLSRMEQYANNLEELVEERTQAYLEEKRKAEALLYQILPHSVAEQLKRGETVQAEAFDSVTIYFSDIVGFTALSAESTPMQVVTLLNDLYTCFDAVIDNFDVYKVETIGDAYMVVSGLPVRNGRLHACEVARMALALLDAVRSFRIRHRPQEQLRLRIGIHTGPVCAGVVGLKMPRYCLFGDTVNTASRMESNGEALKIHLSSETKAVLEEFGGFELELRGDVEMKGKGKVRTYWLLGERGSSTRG

As for `COc1cc2c(cc1OC)CN(CCc1ccc(NC(=O)c3cccc4c(=O)c5cccc(OC)c5[nH]c34)cc1)CC2`, the Potency result in experiment [1], in experiment [2], in experiment [4] and in experiment [5] was “inactive” throughout. Besides, the IC50 (viability decrease) in experiment [3] is 10.5 µM (active).
Take `C[C@H](NC(=O)Cc1cc(F)cc(F)c1)C(=O)N[C@@H]1C(=O)N(C)c2ccccc2-c2ccccc21`: the Potency result in experiment [1], in experiment [2], in experiment [6] and in experiment [5] was “inactive” each time. For the same molecule, the IC50 (viability decrease) entry in experiment [3] is “inactive”.
Take `NC(=O)c1ccc(-c2nc(-c3ccc4c(c3)OCO4)c(-c3ccccn3)[nH]2)cc1`: the Potency entry in experiment [1], in experiment [2], in experiment [4], in experiment [6] and in experiment [5] was “inactive” each time. Besides, in experiment [3], the IC50 (viability decrease) entry is “inactive”.
For the molecule `C[C@@H]1C[C@H]2[C@@H]3CCC4=CC(=O)C=C[C@]4(C)C3(F)[C@@H](O)C[C@]2(C)[C@@]1(O)C(=O)CO` (some centres not stated), the Potency entry in experiment [1] and in experiment [2] was “inactive” each time. The IC50 (viability decrease) in experiment [3] was 23.5 µM (active).
Take `CN([C@@H](Cc1ccc(OS(=O)(=O)c2cccc3cnccc23)cc1)C(=O)N1CCN(c2ccccc2)CC1)S(=O)(=O)c1cccc2cnccc12`: the Potency result in experiment [1], in experiment [2] and in experiment [4] was “inactive” in each case. Besides, the IC50 (viability decrease) entry in experiment [3] was “inactive”. Also, the activity change, negative = cytotoxicity is -0.309% [at 5.11 µM] in experiment [6] and -4.44% [at 5.11 µM] in experiment [5].
Consider `CN(C)C(=O)c1ccc(S(=O)(=O)c2ccc(NC(=O)[C@@](C)(O)C(F)(F)F)c(Cl)c2)cc1`, for which the Potency result in experiment [1] is “inactive”.
`O=S(=O)(N=Cc1c(O)ccc2ccccc12)c1cccs1`: the Potency entry in experiment [1], in experiment [2], in experiment [4] and in experiment [5] was “inactive” in each case. The IC50 (viability decrease) result in experiment [3] was “inactive”.
With `CCOC(=O)C1=C[C@@]2(CC)CCCN3CCc4c(n1c1ccccc41)[C@H]32`, the Potency entry in experiment [1] and in experiment [2] was “inactive” each time. The IC50 (viability decrease) entry in experiment [3] is “inactive”.
With `Cc1cc(-c2ccc(CC(=O)Nc3ccc(-c4cccnc4)cc3)cc2)ccn1`, the Potency entry in experiment [1] and in experiment [2] was “inactive” each time. In addition, in experiment [3], the IC50 (viability decrease) was 18.7 µM (active).
For the molecule `CN(C(=O)c1ccc(F)cc1C(F)(F)F)C1CCN(c2nnc(-c3ccnn3C)c3ccccc23)CC1`, the Potency result in experiment [1], in experiment [2] and in experiment [5] was “inactive” throughout.
Turning to `CC[C@@H](C)[C@H](NC(=O)[C@H](CC1CCCCC1)NC(=O)c1ccno1)C(=O)N1CCC2(CCc3ccccc32)CC1`, the Potency result in experiment [1] and in experiment [5] was “inactive” each time. Besides, in experiment [2], the Potency was 11.8 µM (active).
`Oc1cccc(-c2nc(N3CCOCC3)c3oc4ncccc4c3n2)c1`: the Potency in experiment [1] is 0.0743 µM (active); in experiment [6], 0.58 µM (active); in experiment [5], 108 nM (active) and 517 nM (active). Besides, the IC50 (viability decrease) in experiment [3] was 0.105 µM (active).
Turning to `O=C(O)[C@@H](c1ccc(OCc2ccc3ccccc3n2)cc1)C1CCCC1`, the Potency entry in experiment [1], in experiment [2] and in experiment [5] was “inactive” throughout.
For the molecule `Cc1ccc(NC(=O)c2cccc(C(C)(C)C#N)c2)cc1Nc1ccc2ncn(C)c(=O)c2c1`, the Potency in experiment [1] was 7.43 µM (active); in experiment [5], 16.6 µM (active).
Consider `CCC(C)n1ncn(-c2ccc(N3CCN(c4ccc(OC[C@H]5CO[C@](Cn6cncn6)(c6ccc(Cl)cc6Cl)O5)cc4)CC3)cc2)c1=O` (some centres not stated), for which the Potency entry in experiment [1], in experiment [4] and in experiment [5] was “inactive” throughout. Besides, the IC50 (viability decrease) in experiment [3] was 5.9 µM (active).
On to `COc1c(Cl)cc2c([nH]c3cnccc32)c1NC(=O)c1cccnc1C`, for which the Potency entry in experiment [1], in experiment [6] and in experiment [5] was “inactive” each time. Further, in experiment [3], the IC50 (viability decrease) entry was “inactive”.
As to `NC(=O)c1ccc(-c2nc(-c3ccc4c(c3)OCCO4)c(-c3ccccn3)[nH]2)cc1`, the Potency entry in experiment [1] and in experiment [5] was “inactive” each time.
Turning to `COc1ccccc1-c1cccc(-c2c(O)c3cc(C#N)c(Cl)cc3[nH]c2=O)c1`, the Potency entry in experiment [1] and in experiment [5] was “inactive” in each case. Further, the Potency in experiment [4] is 1.18 µM (active).
On to `O=C(C1CC1)N1CC[C@@H](Cn2c(-c3ccc(-c4ccc5occc5c4)cc3)nc3cnccc32)C1`, for which the Potency entry in experiment [1] and in experiment [5] was “inactive” each time.
Regarding `O=C(Nc1nc2ccccc2n1CCN1CCOCC1)c1cccc([N+](=O)[O-])c1`, the Potency result in experiment [1], in experiment [6] and in experiment [5] was “inactive” in each case. Also, the result in experiment [7] and in experiment [8] was inactive.
Take `CNC(=O)c1ccc(N2C(=S)N(c3ccc(C#N)c(C(F)(F)F)c3)C(=O)C2(C)C)cc1F`: the Potency entry in experiment [1], in experiment [4] and in experiment [5] was “inactive” throughout. The IC50 (viability decrease) in experiment [3] is 23.5 µM (active).
`O=C(Nc1ccc(F)c(C(F)(F)F)c1)Nc1nnc(-c2ccncc2)s1`: the Potency entry in experiment [1] and in experiment [5] was “inactive” throughout. Besides, in experiment [3], the IC50 (viability decrease) was 14.8 µM (active).
For the molecule `O=C(NOC[C@H](O)CO)c1ccc(F)c(F)c1Nc1ccc(I)cc1F`, the Potency in experiment [1] was 9.35 µM (active); in experiment [2], 0.0053 µM (active). Further, the Potency result in experiment [5] is “inactive”.
As to `c1ccc(-c2nn3c(c2-c2ccnc4cc(OCCN5CCOCC5)ccc24)CCC3)nc1`, the Potency entry in experiment [1], in experiment [4] and in experiment [6] was “inactive” throughout.
As for `O=c1ncn2nc(Sc3ccc(F)cc3F)ccc2c1-c1c(Cl)cccc1Cl`, the Potency result in experiment [1] and in experiment [5] was “inactive” throughout.
Consider `COCCNCCCn1c(C(=O)CF)c(-c2ccc(C)cc2)c2c(N)ncnc21`, for which the Potency entry in experiment [1] and in experiment [5] was “inactive” in each case. Moreover, the IC50 (viability decrease) in experiment [3] was 18.7 µM (active).
For the molecule `Cn1c(=O)c(F)c(Nc2ccc(I)cc2F)c2c(=O)n(C[C@@H](O)CO)cnc21`, the Potency in experiment [1] was 0.418 µM (active); in experiment [2], 8.33 µM (active). The Potency result in experiment [5] was “inactive”.
For `CCc1ccc(CCOc2ccc(CC3SC(=O)NC3=O)cc2)nc1` (configuration not stated) the same measures were “inactive”, “inactive” and “inactive”.
For `CN(C)c1ccc(C2Nc3ccc4ccccc4c3C3=C2C(=O)CC(C)(C)C3)cc1Br` (configuration not stated) the same measures were “inactive”, “inactive” and “inactive”.
Taken in the same sequence, the figures for `CCCn1c(=O)c2[nH]c(C34CC5CC3C[C@@H](C5)C4)nc2n(CCC)c1=O` were “inactive”, “inactive” and “inactive”.
In the case of `C[C@]1(c2nc3c(C(N)=O)cccc3[nH]2)CCCN1`, the Potency result in experiment [1] and in experiment [5] was “inactive” throughout. In addition, the IC50 (viability decrease) in experiment [3] was 18.7 µM (active).
For the molecule `OC[C@H](Cc1ccccc1)Nc1nc(Oc2ccc3c(c2)CCC3)nc2c1ncn2Cc1ccc(-c2ccccc2)cc1`, the Potency result in experiment [1] is “inactive”. In addition, the Potency in experiment [4] is 1.32 µM (active).
